TAR Tat displ – HIV-1 TAR-Tat binding disruption | HIV-1 TAR RNA, Tat peptide displacement FRET; hits give high values | z-score (concentration not given with the values) | hit rate 0.6% among 100,000 | AID 1259389; active = z-score of 3 or more in at least 2 runs
CDC25B CDK2 inh – human CDC25B-CDK2/CyclinA binding inhibition; AID 1259370; z-score (concentration not given with the values); hit rate 0.72% among 94,000; HTRF CDC25B-CDK2/CyclinA binding, anti-His/anti-Flag; hits give high values; in the data active = z-score above about 3.2
An asterisk follows results filed as active; / = not tested or not shown. An excerpt weighted towards active compounds, which were near 0.93% of everything screened.

SMILES	TAR Tat displ	CDC25B CDK2 inh
CCCN1CCN(c2cc(NCCCC(=O)O)c3c4c(onc24)-c2ccccc2C3=O)CC1	-5.8	-2
CNc1ncc(Br)nc1N	-4.4	0.96
CCc1ccc(S(=O)(=O)Nc2cc3c4c(oc3c3ccccc23)CCCC4=O)cc1	/	18*
O=C(Cn1ncc2c([nH]c3ccccc32)c1=O)Nc1ccc(F)c(Cl)c1	-0.01	/
O=c1cc(CSc2ccc(Cl)cc2)[nH]n1-c1ccccc1	-0.99	-1.7
CCCN(CCC)CCCNC(=O)c1sc2nc3n(c(=O)c2c1C)CCCC3	2.9	/
NC(=O)C1CCN(C(=O)Cc2csc(NC(=O)NC3CCCC3)n2)CC1	2	/
CCOCCSc1ncc(CO)n1Cc1ccc(C)cc1	1.4	/
CCN1CCN(c2cc(NC(C)C)c3c4c(onc24)-c2ccccc2C3=O)CC1	5.7*	-1.8
Cc1c(C(=O)O)sc2ncnc(NCC3CCCO3)c12 (stereo unspecified)	2.1	/
CCCCNC(=O)c1cc2c(=O)n3ccccc3nc2n1C	5*	/
O=C(NCc1ccc2c(c1)OCO2)c1cccc(Nc2nc3ccccc3n3nnnc23)c1	0.9	/
O=C(Nc1nn2c(-c3ccco3)nnc2s1)c1cccc(F)c1	-2.6	-2.1
Cn1c(CSC2CN(C(c3ccccc3)c3ccccc3)C2)n[nH]c1=S	/	13*
CCc1cc2c(cc(C(=O)NC3CCCC3)n2C)s1	-0.04	0.45
Cc1c(C(=O)O)sc2ncnc(Nc3ccc(F)cc3)c12	25*	/
CCOCCCNc1ncnc2onc(-c3ccc(C)cc3)c12	-0.11	/
Cc1nn(-c2nc3ccccc3[nH]2)c2c1C(c1cc(F)cc(F)c1)CC(=O)N2 (stereo unspecified)	1.5	/
CCN1C(=O)C2(c3ccccc31)C(C(=O)Nc1ccc(Br)cc1)CC1CSCN12 (stereo unspecified)	1.2	/
NC(=O)CSc1nc2ccc(NC(=O)c3ccco3)cc2s1	1.8	12*
CNC(=O)c1c(NC(=O)Cc2ccccc2)sc2c1CCC2	0.53	/
C=CCOC(=O)COc1ccc2c3c(c(=O)oc2c1C)CCCC3	/	-2.4
COc1cccc(Cn2cc3c(-c4ccccc4)nnc-3c3cc(OC)ccc32)c1	-0.64	-1.4
CC(C)Cn1cc(NC(=O)NCCCN2CCCC2)c2ccccc2c1=O	1	/
O=C(Nc1ccc(Cl)cc1)c1nccnc1CO	0.67	0.14
SMILES	TAR Tat displ	CDC25B CDK2 inh
O=C(/C=C/c1cccc2ccccc12)Nc1ccc(F)cc1	/	0.13
O=c1cc(CSc2ccc(Cl)cc2)[nH]c2[nH]n(-c3ccccc3)c(=O)c12	4.6*	-0.02
CCN1CCN(C(=O)c2c(C)oc3ncnc(N4CCCCC4)c23)CC1	-0.83	/
CCCCCCCOC(=O)C1=C(C)Nc2nnnn2C1c1ccc(Br)cc1 (stereo unspecified)	-0.86	-0.17
COc1ccccc1C1CC(=O)N2CN(Cc3ccccc3)CSC2=C1C#N (stereo unspecified)	0.76	5.3*
CNC[C@H](O)c1ccc(O)c(O)c1	/	-1.7
Cc1ccc(/C=C/c2nn3c(-c4ccco4)nnc3s2)cc1C	17*	3.9
Cn1c(=O)[nH]c2nnc(-c3cccnc3)nc2c1=O	0.12	-1.7
Cn1ncc2c(NCc3ccccc3Cl)nc(N3CCN(CCO)CC3)nc21	2.1	/
O=C(NCCCN1CCOCC1)c1cnn2c3c(cnc12)CCCC3	-0.45	/
O=C1c2ccccc2-c2onc3c(N4CCOCC4)cc(NC4CCCCC4)c1c23	0.24	-0.89
CCOC(=O)C1CCN(c2cc(NCC(=O)O)c3c4c(onc24)-c2ccccc2C3=O)CC1	-5.8	5.9*
Cc1cc2c(NC(=O)Nc3ccc(C(C)(C)C)cc3)cccc2nn1	/	-2
Cc1ccnc(Nc2nc(-c3ccc(O)c(O)c3)cs2)c1	10*	-1.2
Cc1ccc2c(c1)N(C)/C(=C/c1sc3ccccc3[n+]1CCO)S2	4.3*	-1.9
CC(=O)Oc1ccccc1C(=O)OC1=CN(C(C)C)S(=O)(=O)c2ccccc21	-0.33	-0.16
Cn1cnc2cc(Nc3nnc(-c4ccc(Cl)cc4)c4ccccc34)ccc21	/	-0.73
O=c1cc(-c2ccccc2)oc2c(O)c(O)ccc12	19*	-2.1
CCCCOC(=O)c1c(N)n(-c2ccc(OC)cc2)c2nc3ccccc3nc12	0.97	11*
CC1=NC2c3c(oc(C(=O)NC4CCCC4)c3C)CCC2S1 (stereo unspecified)	-0.27	/
Cc1c2c(=O)n(-c3nc4ccccc4s3)nc-2cc(O)n1CCc1c[nH]c2ccccc12	9.2*	2
Cc1ccc(-c2cc3c4c(C)n(Cc5ccccc5)c(C)c4c(C)nn3c2)o1	-0.55	-1.4
COCCNc1ncnc2c1c(-c1ccccc1)cn2-c1ccccc1	/	-0.27
Cc1nc2nc(-c3ccco3)[nH]n2c(=O)c1Cc1ccccc1	1.1	13*
COC(=O)c1c(N)n(-c2ccc(OC)c(OC)c2)c2nc3ccccc3nc12	1.2	10*
SMILES	TAR Tat displ	CDC25B CDK2 inh
CCNc1cc(N(C)CCO)c2noc3c2c1C(=O)c1ccccc1-3	-0.08	-0.52
COC(=O)c1ccc(C(=O)OC)c(NC(=O)c2cc(OC)c(OC)cc2[N+](=O)[O-])c1	/	-3.1
CCC(C(=O)NCc1cccs1)N1C(=O)CCn2nc(C)cc21 (stereo unspecified)	0.72	/
NC(N)=NS(=O)(=O)c1ccc(N/C=C\C(=O)c2ccc3ccccc3c2)cc1	/	18*
CC(Sc1nc2ncccc2o1)C(=O)Nc1ccc(F)cc1 (stereo unspecified)	0.44	/
CC(=O)N1N=C(c2cc(C3CC3)nc3ccccc23)OC1c1ccccc1 (stereo unspecified)	1.6	/
Nc1cccc(N2CCn3c(nc4ccccc43)C2)c1	-3.4	7.4*
COc1ccc2ccccc2c1C1CC(=O)N2CN(c3ccccc3)CSC2=C1C#N (stereo unspecified)	-1.1	4.8*
Cc1cc(C)c(S(=O)(=O)Nc2ccc(O)cc2)c(C)c1	0.57	-0.75
CC1(C(=O)O)NCCc2c1[nH]c1ccccc21 (stereo unspecified)	-2.2	10*
Cc1cc(CNC(=O)NC(C)C)c(C)n1-c1ccc(Cl)cc1	0.71	/
N#Cc1cc2c(nc1SCC(=O)Nc1ccc(Br)cc1)CCC2	-0.39	-2
CN(C)c1cc(NCCN2CCCCC2)c2c3c(onc13)-c1ccccc1C2=O	0.47	2.6
COc1cc2ncc(S(=O)(=O)c3ccc(C)cc3)c(N3CCCC3)c2cc1OC	-0.63	9.6*
CCCC1CNc2cc(Cl)ccc2O1 (stereo unspecified)	1.2	-3
COc1cccc2cc(S(=O)(=O)c3ccc(F)c(Cl)c3)c(=O)oc12	/	-1.2
CCNc1cc(N2CCCC(C)C2)c2noc3c2c1C(=O)c1ccccc1-3 (stereo unspecified)	4.5*	-0.57
CCOc1ccc(-c2n[nH]c3c2cnc2cc4c(cc23)OCCO4)cc1	17*	15*
COc1cc(O)c2c(c1)oc(=O)c1c3cc(O)c(O)cc3oc21	38*	/
COCCn1nnc2c(sc3nc(C)ccc32)c1=O	0.63	-1.3
COC(=O)CCc1ccc(OCC(O)CNC(C)C)cc1 (stereo unspecified)	1.5	/
N#CC1=C2SCN(c3ccccc3F)CN2C(=O)CC1c1c(F)cccc1Cl (stereo unspecified)	-2	-1.1
CCOc1ccc(S(=O)(=O)[C@H]2CS(=O)(=O)C[C@@H]2NCc2ccccc2)cc1	-1.8	-1.8

Screening data deposited in PubChem by Center for Chemical Genomics, University of Michigan.
